# In all, about 130,000 compounds went through this assay and about 550 (0.42%) were called active. Another 4% or so got no clear call; they are omitted. Calls follow the shape of the dose curve; as a rule, active = well fitted inhibition curve with a large enough effect; inconclusive = small, poorly fitted or top-dose-only effect, or effect the other way; inactive = flat fitted curve, though single readings scatter. Many of the other results were omitted from the sample, so actives are more common in it than they were.
# Assay: qHTS Assay for Inhibitors of the ERK Signaling Pathway using a Homogeneous Screening Assay; Stimulation with EGF; also: nearly all actives have a fitted effect of over 55% in size;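 as to activity change, negative = inhibition: plate controls were stimulated vehicle wells for no effect and unstimulated vehicle basal for full effect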
# Conditions: HEK293-V1b, EGF-stimulated phospho-ERK AlphaScreen; series mostly up to 11.5 µM; activity change, negative = inhibition: at the top concentration
# How it was run: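 EGF-stimulated (25 nM, 5 min) phospho-ERK in HEK293 cells stably expressing V1b, cells pretreated 30 min with compound at 37C. Homogeneous AlphaScreen read on lysates.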
# Potency is read from the fitted curve at half-maximal effect.
SMILES,"activity change, negative = inhibition",Potency
COc1cc2nc(Cl)nc(NCCO)c2cc1OC,1.73% [at 57.5 µM] (inactive),–
COCC1CCCN(Cc2nc(-c3ccc4c(c3)OCO4)no2)C1 (centres undefined),2.16% (inactive),–
O=C(NNC(=O)c1ccccc1[N+](=O)[O-])Nc1ccccc1C(F)(F)F,-11% (inactive),–
C=CCOc1c(CNn2cn[nH]c2=S)cccc1OC,1.88% (inactive),–
Cc1ccc(S(=O)(=O)N2CCN(C(=O)COC(=O)c3c(C)noc3C)CC2)c(C)c1,-0.545% [at 57.5 µM] (inactive),–
CC1=NN(c2ccccc2)C(=O)C1C(=O)c1ccc([N+](=O)[O-])cc1 (centres undefined),3.98% (inactive),–
CCC/C(C)=N\Nc1nc2c(c(=O)n(C)c(=O)n2C)n1C,2.86% [at 57.5 µM] (inactive),–
COC(=O)c1ccccc1NC(=S)NC(=O)c1ccccc1F,-0.514% (inactive),–
CCS(=O)(=O)c1ccc(O)c(NC(=O)COc2ccc(Cl)cc2)c1,-0.946% (inactive),–
COc1cccc(N2CC(C(=O)Nc3c(C)cccc3C)CC2=O)c1 (centres undefined),-8.02% (inactive),–
O=C(CNC(=O)COc1ccccc1)NCCc1ccccn1,-0.794% (inactive),–
COc1ccc(N2CCN(C(=O)/C(C#N)=C/c3ccccc3)CC2)cc1,8.33% (inactive),–
O=C(O)c1n[nH]nc1-c1ccccc1,-3% (inactive),–
Cc1cc(C)nc(S/C=C/C(=O)c2ccccc2)n1,–,22.4 µM (active)
CCOC(=O)c1ccccc1NS(=O)(=O)c1ccc(OC)cc1,12.6% (inactive),–
N#C/C(=C\C1=C(N2CCOCC2)C(=C\c2ccccc2)/CC1)C(=O)Nc1ccccc1F,–,7.08 µM (active)
CCOC(=O)c1c(C)[nH]c2c1-c1ccccc1C(=O)C2=O,-6.6% (inactive),–
CN(CCc1cn[nH]c1)C(=O)CC1C(=O)NCCN1Cc1cccc(Oc2ccccc2)c1 (centres undefined),-15.3% (inactive),–
Cc1cc(=O)oc2c(C(=O)c3ccccc3)c(OCC(N)=O)ccc12,1.12% [at 57.5 µM] (inactive),–
CCCc1nc2c(c(=O)c3ccccc3n2C)c(=O)n1-c1cc(C)cc(C)c1,2.8% [at 57.5 µM] (inactive),–
COc1ccc(NC(=O)N2CCC(Cc3ccccc3)CC2)cc1,-15.1% (inactive),–
O=C(/C=C/c1ccc(Cl)c([N+](=O)[O-])c1)c1ccc(O)cc1,2.12% [at 57.5 µM] (inactive),–
O=C(/C=C/c1ccc2c(c1)OCO2)NCc1cn2cc(Cl)ccc2n1,-5.35% (inactive),–

SMILES,"activity change, negative = inhibition",Potency
CCn1c(SCc2cc(=O)n3ccsc3n2)nc2ccccc21,1.03% (inactive),–
Cc1cccc(N2CCN(Cc3nc(C4CC4)no3)CC2)n1,2.16% [at 57.5 µM] (inactive),–
CC1(C)CC(=O)C(CC(=O)N2CCC(Cc3ccccc3)CC2)C(=O)C1,1.38% (inactive),–
COc1cccc(CNC(=O)CCC2CCCN(C(=O)c3ccoc3C)C2)c1 (centres undefined),-3.88% (inactive),–
COC(=O)C1=C(N)Oc2cc(C)[nH]c(=O)c2C1c1ccc(Cl)cc1 (centres undefined),-16.6% [at 57.5 µM] (inactive),–
CC1(C)CC(N(Cc2ccccc2)C(=O)Cc2ccccc2)CCO1 (centres undefined),9.74% (inactive),–
CCC(=O)OCCNc1nc(-c2ccccc2)nc2ccccc12,8.44% (inactive),–
O=C(CN1CCCCC1)Nc1ccccc1Cl,-9.35% (inactive),–
Cc1noc(C)c1COC(=O)COc1ccc(-c2ccccc2)cc1,3.01% [at 57.5 µM] (inactive),–
CN=C1C=C/C(=N/N=c2\ccn(O)cc2C)C=C1C,–,17.8 µM (active)
O=C(O)c1cccnc1Sc1ncnc2sc3c(c12)CCC3,-13.3% [at 57.5 µM] (inactive),–
Cc1nn(CCOc2ccc(Br)cc2)c(C)c1[N+](=O)[O-],-8.51% (inactive),–
COCCCNC(NC(=O)c1ccc(OC)cc1)C(Cl)(Cl)Cl (centres undefined),7.85% (inactive),–
Brc1ccc(Nc2c3c(nc4ncnn24)CCC3)cc1,–,25.1 µM (active)
Cc1cc(OCCCC(=O)NCCN2C(=O)S/C(=C\c3cccnc3)C2=O)ccc1Cl,5.87% (inactive),–
CCOc1ccccc1N1CN(Cc2ccccc2)CNC1=S,1.39% [at 57.5 µM] (inactive),–
O=C(NNC(=S)NC(=O)c1cn(-c2ccccc2)nc1-c1ccccc1)c1ccncc1,-5.14% [at 57.5 µM] (inactive),–
Cc1cc(=O)[nH]c(S)c1C#N,-5.86% [at 57.5 µM] (inactive),–
Cc1ccc(S(=O)(=O)N2CCN(C(=O)c3cccs3)CC2)cc1,-8.75% (inactive),–
O=C(NCc1cccs1)c1cc(-c2ccccn2)nc2ccc(Br)cc12,8.18% (inactive),–
Cn1nnc(NC(=S)NC(=O)c2ccccc2)n1,-2.19% [at 57.5 µM] (inactive),–
N#C/C(=C/c1ccc(N2CCOCC2)o1)C(=O)N1CCOCC1,11.4% (inactive),–
COc1cc(OC)cc(-c2nnc(SCC(=O)Nc3ccc(C(=O)O)cc3)s2)c1,-1.87% (inactive),–

SMILES,"activity change, negative = inhibition",Potency
C=C(C)c1cccc(C(C)(C)NC(=O)NCCN(CC)CC)c1,-3.89% (inactive),–
Cc1ccnc(NC(=O)c2ccc(Cl)c([N+](=O)[O-])c2)c1,-6.64% (inactive),–
CCOCCCNC(=O)C(NC(=O)Cc1c[nH]c2ccccc12)c1ccc(OC)cc1 (centres undefined),-5% (inactive),–
O=c1oc2ccccc2cc1-c1csc(Nc2ccc(O)cc2)n1,–,39.8 µM (active)
COC(=O)/C=C(\Oc1ccccc1)C1(O)CCCCC1,9.88% [at 57.5 µM] (inactive),–
COc1ccc(NC(=S)NCCNC(C)=O)cc1,-28.6% (inactive),–
NC(=O)COc1ccc(NC(=O)c2ccccc2-c2ccccc2)cc1,-15.3% (inactive),–
O=C(O)/C=C/c1ccc2c(c1)OCCO2,-8.38% [at 57.5 µM] (inactive),–
CCN(CC)CCCNC(=O)Cn1cnc2sc(C)c(S(=O)(=O)N3CCN(c4ncccn4)CC3)c2c1=O,-2.86% (inactive),–
NS(=O)(=O)c1ccc(CCNC(=O)c2ccc(Cl)cc2[N+](=O)[O-])cc1,-7.68% (inactive),–
O=C(NCC(=O)N(CC1CCCO1)C(C(=O)NC1CCCCC1)c1ccccc1)c1ccco1 (centres undefined),-4.65% (inactive),–
Cc1ccc(CN(Cc2cccnc2)C(=S)Nc2cc(Cl)ccc2C)cc1,4.9% (inactive),–
COC(=O)Cc1ccc(Oc2ncc(C(F)(F)F)cc2Cl)cc1,1.69% (inactive),–
Cc1c(C(=O)O)nnn1-c1nonc1N,-6.38% (inactive),–
O=C(NCc1csc(-c2cccs2)n1)C1CC1,3.28% [at 57.5 µM] (inactive),–
O=C(COC(=O)c1ccc(Cl)nc1)NCc1cccs1,-3.16% (inactive),–
COC(=O)c1cc(S(=O)(=O)N2CCC(C(N)=O)CC2)oc1C,-0.656% [at 57.5 µM] (inactive),–
Cc1ccc(N/C=C/C(=O)c2ccccc2)cc1C,2.85% (inactive),–
COc1ccc(CCNC(=O)C(=O)NCC2CCNCC2)cc1OC,-2.48% [at 57.5 µM] (inactive),–
Cc1ccc(S(=O)(=O)N(C)C)cc1NC(=O)c1n[nH]c(=O)c2ccccc12,-4.99% [at 57.5 µM] (inactive),–
O=C(NNC(=O)c1cnccc1C(F)(F)F)c1ccc(Cl)cc1,-8.71% [at 57.5 µM] (inactive),–
O=C(NC1(C(F)(F)F)NC(=O)N(C2CCCCC2)C1=O)c1ccco1 (centres undefined),-9.23% (inactive),–
COc1ccc(N2CCC(CNC(=S)Nc3c(C)cccc3C)C2)cc1 (centres undefined),–,12.6 µM (active)

SMILES,"activity change, negative = inhibition",Potency
CCOC(=O)c1c(C)oc(C)c(C(=O)OCC)c1=O,0.8% [at 57.5 µM] (inactive),–
CC(=O)N(OCc1ccc(OC(C)C)c(Cl)c1)C(C)=O,3.04% [at 57.5 µM] (inactive),–
COc1ccc(CCc2nnc(CCC(=O)NCc3cnn(-c4ccccc4C)c3)o2)cc1,0.463% (inactive),–
CC1(C)OC(=O)C(=CSc2ccc(C(C)(C)C)cc2)C(=O)O1,-2.11% (inactive),–
CC(C)=NN1C(=O)c2ccccc2NC1(C)C,-17.9% [at 57.5 µM] (inactive),–
Cc1cccc(-n2c(Cc3cc(=O)[nH]c(=O)[nH]3)nnc2SCC(=O)Nc2cccc(C(F)(F)F)c2)c1,6.29% (inactive),–
Cc1nc(S(=O)(=O)c2ccc(Br)cc2)nc2c1CCC2,4.23% (inactive),–
COc1ccc(-n2cnnc2SCC(=O)Nc2cccc([N+](=O)[O-])c2)cc1,4.62% (inactive),–
CCOc1ccc(-c2nc(N)ncc2-c2ccccc2OC)c(O)c1,-12.6% [at 57.5 µM] (inactive),–
OCCC1CN(Cc2ccc3nsnc3c2)CCN1C1CCCCC1 (centres undefined),-6.33% [at 57.5 µM] (inactive),–
CSc1ccc(/C=N\NC(=O)CC(=O)NC(C)C)cc1,-17.2% (inactive),–
CCN(CC)CCn1cnc2c1c(=O)n(CCOC(=O)c1cc(OC)c(OC)c(OC)c1)c(=O)n2C,10.5% [at 57.5 µM] (inactive),–
O=C(Cn1cnc2ccccc2c1=O)Nc1cccc(S(=O)(=O)N2CCCCC2)c1,14.9% [at 57.5 µM] (inactive),–
O=C(/C=C/c1ccccc1)Oc1coc(CSc2ncccn2)cc1=O,2.15% (inactive),–
O=C(NCc1ccco1)C(=O)c1cn(CC(=O)N2CCCCCC2)c2ccccc12,-3.82% (inactive),–
CN(C)c1cc2c(Nc3ccc4c(cnn4Cc4ccccc4)c3)ncnc2cn1,–,2.82 µM (active)
CCN(CC)S(=O)(=O)c1ccc(OC(C)C)c(N)c1,2.99% (inactive),–
CC(=O)c1cccc(NC(=O)[C@@H](NC(N)=O)C(C)C)c1,-0.0389% (inactive),–
OCC1(Cc2ccccc2C(F)(F)F)CCN(Cc2ccncc2)CC1,-17.7% [at 57.5 µM] (inactive),–
CCNC(=O)c1ccc(OCC(=O)Nc2ccc(F)cc2)c(OC)c1,-6.79% [at 57.5 µM] (inactive),–
Oc1ccc(-c2nnc(Nc3ccccc3)c3ccccc23)cc1,-5.01% [at 57.5 µM] (inactive),–
CN(C)c1ccc(/C=N/NC(=O)C(O)c2ccc(Br)cc2)cc1 (centres undefined),13.4% (inactive),–
CCNC(=O)CC1C(=O)N(c2ccc(F)cc2)C(=O)N1Cc1cccs1 (centres undefined),-4.27% (inactive),–

SMILES,"activity change, negative = inhibition",Potency
COC(=O)c1ccc(NC(=S)NN2CCOCC2)cc1,-0.482% (inactive),–
Cn1nc(C(F)(F)F)cc1-c1ccc(/C=C(\C#N)C(=O)c2cccc(C(F)(F)F)c2)s1,-4.59% [at 57.5 µM] (inactive),–
N#C/C(=C/c1ccc(-c2ccccc2[N+](=O)[O-])o1)C(=O)NCCN1CCCCC1,-4.68% [at 57.5 µM] (inactive),–
Cc1cccc(N=Nc2c(C)[nH]n(-c3ccccc3)c2=O)c1,–,7.08 µM (active)
NCCCCCC(=O)N/N=C/c1ccc2nccnc2c1,-2.5% [at 57.5 µM] (inactive),–
COc1ccc(Cc2nnc(NC(=O)c3cc(OC)c(OC)c(OC)c3)s2)cc1OC,1.01% (inactive),–
Cn1c(SCC(=O)N2CCOCC2)nnc1-c1ccc2ncccc2c1,1.18% [at 57.5 µM] (inactive),–
O=C(NCCc1csc(-c2ccccc2)n1)c1ccccc1F,5.73% [at 57.5 µM] (inactive),–
COc1ccc(Cl)cc1C(=O)NNC(=O)c1nc2nc(C)cc(C)n2n1,-1.38% [at 57.5 µM] (inactive),–
Cc1cc(C)nc(NC(=O)/C=C/c2ccc(Cl)cc2)n1,-5.42% [at 57.5 µM] (inactive),–
Oc1ccc2ccccc2c1N=Nc1nccs1,–,12.6 µM (active)
COc1ccc(C/C(N)=N/OC(=O)c2ccco2)cc1OC,-1.35% (inactive),–
OCCCNc1nccc(-c2cc(Nc3cccc(Cl)c3)ncn2)n1,–,22.4 µM (active)
CCN(CC)CCNC(=O)c1ccc(NS(=O)(=O)c2ccc3c(c2)OCCO3)cc1,-2.24% (inactive),–
CCCn1c(NC(=O)C23CC4CC(CC(O)(C4)C2)C3)nc2ccccc21,0.399% (inactive),–
Cc1nc2cc(NC(=O)Nc3cccc(F)c3)ccc2n1C,-11.2% [at 57.5 µM] (inactive),–
O=C(NCCc1ccccn1)c1cccnc1Oc1ccc(Cl)cc1,0.556% [at 57.5 µM] (inactive),–
NS(=O)(=O)c1cccc(NC(=O)CSc2nc3ccccc3n2-c2ccccc2)c1,-7.08% (inactive),–
CN1CCN(/N=C2/C(=O)Nc3ccc([N+](=O)[O-])cc32)CC1,-4.33% (inactive),–
CCNC(=O)COc1cc(C)c(Br)c(C)c1,-13.4% (inactive),–
O=C(COc1ccc(Cl)cc1[N+](=O)[O-])N1CCCCC1,-19.8% (inactive),–
CC(=O)Nc1ccc(-c2csc(NC=C3C(=O)OC(C)(C)OC3=O)n2)cc1,-2.25% (inactive),–

# From PubChem BioAssay AID1454 (National Center for Advancing Translational Sciences (NCATS), 2008)
